EWS-Fli inh – blocks EWS/Fli oncoprotein-driven transcription | A673 NR0B1-luciferase reporter, viability-normalised | inhibition, % at 12.6 µM | 350,000 tested, 0.67% active | AID 651661;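 active = mean inhibition of at least 50% after viability correction, with every replicate also passing that limit; inconclusive = mean reaches 50% but only one of two replicates passes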;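 also: firefly luciferase signal divided by Alamar Blue viability fluorescence both relative to DMSO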
PAX8 inh HTS – inhibitors of PAX8 transcriptional activity in RMG-I cells; RMG-I TPO-luciferase reporter, SteadyGlo, 24 h; inhibition, % at 12.6 µM; 360,000 tested, 1.2% active; AID 652154;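 active = mean replicate inhibition at least 60% with every replicate also reaching 60%; inconclusive = only one of the two criteria is met; inactive = mean below 60% and not all replicates reaching 60%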;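 also: luciferase light reporting Pax8 driven TPO promoter activity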
SIRT5 block – blocks human SIRT5 desuccinylation of peptide; Purified SirT5, succinyl-peptide AMC, trypsin-coupled fluorescence; inhibition, % at 15 µM; 330,000 tested, 1.1% active; AID 652115; in the data active = inhibition above about 15%; inconclusive = no clear call, values can overlap the other calls
Target sequence (Q9NXA8 whole entry, looked up): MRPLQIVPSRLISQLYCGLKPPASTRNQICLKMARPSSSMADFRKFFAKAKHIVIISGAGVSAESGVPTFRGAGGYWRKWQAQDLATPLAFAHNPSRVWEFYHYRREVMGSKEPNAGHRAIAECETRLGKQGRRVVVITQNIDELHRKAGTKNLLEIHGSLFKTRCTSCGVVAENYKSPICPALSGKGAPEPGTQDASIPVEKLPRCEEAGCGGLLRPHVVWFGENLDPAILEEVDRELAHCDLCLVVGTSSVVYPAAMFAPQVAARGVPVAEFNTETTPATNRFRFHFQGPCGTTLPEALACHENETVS
Ecoli rRNA inh – inhibitors of bacterial rRNA selective over humanized ribosomes; E. coli WT GFP vs humanized-ribosome RFP mutants, fluorescence, 24 h; hits give low values; DMSO median 0, no signal -100; GFP signal change (wild-type ribosome), % (no concentration beside the values); 350,000 tested, 1.6% active;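 active = significant combined selectivity score with lowered wild-type GFP, culture density cut under 30%, mutant RFP and density less affected; inactive = any of these conditions unmet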
PGC1a acetyl inh – modulators of PGC1a acetylation; U2OS PGC1a acetylation, AlphaScreen anti-acetyl-lysine; with virally co-expressed GCN5 acetyltransferase; inhibition, % at 15.6 µM; 350,000 tested, 0.17% active;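 active = every replicate shows inhibition of at least 40%; inconclusive = mean inhibition at least 40% but some replicate below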
LGR2 inh – blocks bursicon-induced cAMP signaling via Drosophila LGR2. HEK293 LGR2, CRE-luciferase, bursicon-stimulated, 4 h. inhibition, % at 9.99 µM. 380,000 tested, 0.35% active. AID 720647;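 active = drop in luminescence signal, shown as inhibition above about 50% in the replicate tests, limit read from the data, passing the limit was not always enough; inconclusive = probably only some replicates passing the limit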;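 also: agonist challenge used bursicon conditioned medium at about half maximal strength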
AID977621 – wild-type E. coli growth inhibition versus H69 humanized strain – H69 mutant RFP, wild-type GFP, cherry-pick, dose response; shares compounds with Ecoli rRNA inh; fluorescence, 24 h; activity change, negative = inhibition at 50 µM; 1,900 tested, under 10 active; AID 977621;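 active = Wild-type ribosome reporter drop at least double the humanized mutant ribosome reporter drop, growth loss under a set limit; inconclusive = no clear call, values can overlap the other calls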;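 also: wild-type GFP and H69 mutant RFP strains grown together 50/50 in each well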
AID977628 – E. coli growth inhibition, wild-type GFP versus h24 humanized RFP strain, dose response, h24 mutant RFP vs wild-type GFP, cherry-pick. shares compounds with Ecoli rRNA inh. E. coli WT GFP strain growth, fluorescence, 24 h. activity change, negative = inhibition at 50 µM. 1,900 tested, under 10 active;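 active = compound lowering the normal-ribosome reporter at least twice as much as the humanized-ribosome reporter, growth loss under a set limit; inconclusive = no clear call, values can overlap the other calls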;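 also: wild-type GFP and h24 humanized RFP strains co-cultured 1 to 1 per well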
Of the large screens only hits and unclear results are named; the others gave an inactive call (follow-up assays come after a bar, where shown); ! = a repeat was not active. A selection: hits, their analogues and other compounds. The true share with any hit is near 3.4%.

CCCCNC(=O)C(COCc1ccccc1)OC(=O)c1ccccc1 (centres undefined)	none (no result: Ecoli rRNA inh, LGR2 inh)
C[C@H](CO)N1C[C@H](C)[C@@H](CN(C)S(=O)(=O)c2cccs2)OCCCC[C@H](C)Oc2ccc(NC(=O)Nc3ccc4c(c3)OCO4)cc2C1=O	none
O=C1c2cccc3cccc(c23)C(=O)N1CCCn1ccnc1	Ecoli rRNA inh -21.3 | AID977621 inactive | AID977628 inconclusive
O=C(O)CSc1ncnc2sc3c(c12)CCCC3	none
COc1cccc(NC(=O)C(C)SCc2ccccc2)c1 (centres undefined)	Ecoli rRNA inh -25.0 (no result: PGC1a acetyl inh) | AID977621 inactive | AID977628 inactive
CCC(=O)Nc1ccc2c(c1)OC[C@@H](C)N(S(=O)(=O)c1cn(C)cn1)C[C@@H](C)[C@H](OC)CN(C)C2=O	none (no result: SIRT5 block)
COc1ccc2c3c([nH]c2c1)[C@H](CO)N(C(=O)NC(C)C)CC31CCN(C(=O)c2ccncc2)CC1	none (no result: EWS-Fli inh, PAX8 inh HTS, SIRT5 block, PGC1a acetyl inh, LGR2 inh)
CCOC(=O)c1cnc2ccc(OCC)cc2c1NCCCN1CCOCC1	SIRT5 block 26.7, Ecoli rRNA inh -21.5 | AID977621 inactive | AID977628 inconclusive
O=C(Nc1ccccc1Cl)N1C[C@H]2[C@@H](c3ccccc31)[C@@H](CO)N2Cc1ccccc1	Ecoli rRNA inh -38 | AID977628 inconclusive
O=C(O)c1[nH]c2ccc(Cl)cc2c1CCN1C(=O)c2ccccc2C1=O	none
CC(C)(C)c1ccc(C(CC(=O)O)NC(=O)Cc2ccc(Cl)cc2)cc1 (centres undefined)	Ecoli rRNA inh -24 | AID977621 inactive | AID977628 inconclusive
O=C(CN1CCCCC1)Nc1ccccc1-c1ccccc1	Ecoli rRNA inh -15 (no result: PAX8 inh HTS) | AID977621 inactive
COc1ccccc1OCC(=O)Nc1ccc(S(=O)(=O)N2CCCCCC2)cc1	Ecoli rRNA inh -19.4 (no result: PAX8 inh HTS) | AID977621 inactive
COc1ccc(C2C3=C(CCCC3=O)Nc3nc(C(F)(F)F)nn32)cc1OC (centres undefined)	none (no result: EWS-Fli inh, PAX8 inh HTS, SIRT5 block, Ecoli rRNA inh, LGR2 inh)
Cc1noc(C)c1CSc1nnnn1-c1ccc(Cl)cc1	none (no result: EWS-Fli inh, PAX8 inh HTS, SIRT5 block, Ecoli rRNA inh, LGR2 inh)
O=C(Nc1ccc(OC(F)(F)F)cc1)Oc1ccccc1N1CCOCC1	none (no result: PGC1a acetyl inh)
COc1ccc2c3c(n(C)c2c1)[C@H](CO)N(CC1CCOCC1)CC31CN(C(=O)Nc2ccccc2)C1	none (no result: PAX8 inh HTS)
C[C@@H]1CN([C@@H](C)CO)C(=O)c2cc(NC(=O)Nc3ccc4c(c3)OCO4)ccc2O[C@@H](C)CCCCO[C@@H]1CN(C)C(=O)Cc1ccccc1	none
COCC#Cc1ccc2c(c1)O[C@H](CN(C)C(=O)c1ccccc1)[C@@H](C)CN([C@H](C)CO)S2(=O)=O	Ecoli rRNA inh -19! | AID977621 inactive | AID977628 inactive
COc1ccc(C(=O)N2C[C@H]3[C@@H](c4ccccc42)[C@@H](CO)N3Cc2ccc(Cl)cc2)cc1	Ecoli rRNA inh -51 | AID977628 inconclusive
CCc1ccc(C(=O)Nc2cccnc2Oc2ccc(Cl)cc2)cc1	Ecoli rRNA inh -21, PGC1a acetyl inh 87 | AID977621 inactive
CC(C)C(=O)Nc1ccc2c(c1)C(=O)N(C)[C@H]1CC[C@@H](CC(=O)N[C@H](C)c3ccccc3)O[C@@H]1CO2	none (no result: SIRT5 block)
O=C(C[C@@H]1CC[C@@H]2[C@H](COC[C@H](O)CN2C(=O)Nc2ccc(Cl)cc2)O1)NCc1ccncn1	Ecoli rRNA inh -22 | AID977621 inactive | AID977628 inconclusive
COc1ccc2c3c(n(C)c2c1)[C@@H](CO)N(C(=O)Nc1ccc(F)cc1)CC31CCN(C(=O)NC2CCCC2)CC1	none (no result: PAX8 inh HTS)
CCCCCc1ccc(-c2ccc(/C=C/C(N)=O)cc2)nc1	none (no result: EWS-Fli inh, SIRT5 block, Ecoli rRNA inh)
CCCC(=O)N1CCC2(CC1)CN(C(=O)CC)[C@@H](CO)c1c2c2ccc(OC)cc2n1C	none (no result: PAX8 inh HTS)
NS(=O)(=O)c1cc(C(=O)OCC(=O)Nc2ccccc2[N+](=O)[O-])ccc1Cl	Ecoli rRNA inh -20 | AID977628 inactive
O=C(C[C@H]1CC[C@H]2[C@@H](COC[C@@H](O)CN2C(=O)Nc2ccc(Cl)cc2)O1)N1CCCCC1	Ecoli rRNA inh -18 | AID977628 inconclusive
CCOC(=O)c1cnc2ccc(C(=O)OC)cc2c1NCCCN1CCOCC1	none
Cc1ccc(S(=O)(=O)CC(N)=O)cc1	none (no result: PAX8 inh HTS)
O=C(COC(=O)c1ccccc1O)NCCC1=CCCCC1	Ecoli rRNA inh -22 | AID977621 inactive | AID977628 inconclusive
COc1ccc(NC(=O)COC(=O)c2c3c(nc4ccccc24)CCCC3)cc1	none (no result: EWS-Fli inh, SIRT5 block, Ecoli rRNA inh, LGR2 inh)
COCc1nnc(NC(=O)c2ccc(S(=O)(=O)N3CCCC3)cc2)o1	Ecoli rRNA inh -23.2 (no result: PGC1a acetyl inh) | AID977621 inactive
CCN1CCN(c2ncnc3c2cnn3-c2ccccc2)CC1	none
Cc1ccc(C(=O)OCC(=O)N2CCC(c3ccccc3)=N2)c(C)c1	none
Fc1ccc(CSc2nnc(-c3ccco3)o2)cc1	Ecoli rRNA inh -16.9 (no result: PGC1a acetyl inh) | AID977621 inconclusive | AID977628 inactive
CN(C)CC(=O)N[C@H]1CC[C@H](CC(=O)NCc2ccc(Cl)cc2)O[C@H]1CO	none
COc1ccc(OC)c(CN2CCCC(C(=O)c3ccccc3SC)C2)c1 (centres undefined)	Ecoli rRNA inh -18 | AID977628 inconclusive
CCOC(=O)c1nc(N)c(C(=O)OCC)[nH]1	none (no result: EWS-Fli inh, PAX8 inh HTS, SIRT5 block, Ecoli rRNA inh)
O=C(Nc1ccc(C(=O)N2CCOCC2)cc1)C1CCCC1	Ecoli rRNA inh -4.4 | AID977621 inactive | AID977628 inactive
O=C(c1ccccc1)N1CCN(c2ccc([N+](=O)[O-])c(NCC3CCCO3)c2)CC1 (centres undefined)	Ecoli rRNA inh -32 | AID977621 inactive | AID977628 inactive
Cc1ccc2nc(Nc3nc(-c4ccccc4)cc(=O)[nH]3)nc(C)c2c1	LGR2 inh inconclusive (no result: EWS-Fli inh, PAX8 inh HTS, SIRT5 block, Ecoli rRNA inh)
CC1CCCC(NC(=O)COC(=O)Cc2c[nH]c3ccccc23)C1C (centres undefined)	Ecoli rRNA inh -29.1 | AID977621 inactive | AID977628 inactive
Cc1ccnc(NS(=O)(=O)c2ccc(NC(=O)c3ccc4c(c3)OCCO4)cc2)n1	Ecoli rRNA inh -22.6 (no result: PGC1a acetyl inh) | AID977621 inactive | AID977628 inactive
O=C(NCc1nc2ccccc2[nH]1)C1=C[C@@H](c2ccc(Br)cc2)C[C@@H](OCCCCO)O1	none

Source: PubChem (Broad Institute)
